Assay results from PubChem BioAssay AID1259415 (National Center for Advancing Translational Sciences (NCATS), 2018).
Among all 410,000 compounds or so, about 18,000 (4.4%) were called active. Roughly 7% stayed inconclusive and do not appear here. This is one part of a sample in which actives are shown more often than they occur. Values without a mark were called inactive. No stated cut-off is given here; in the data, active means activity change below about -60%; inconclusive means no clear call, values can overlap the other calls; inactive means above about -39%.

Assay: qHTS Assay for inhibitors of the human cytomegalovirus (HCMV)
Conditions: HFF cells, HCMV-luciferase reporter, 72 h; at 57.5 µM; active compounds read low
Method in brief: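 After 16 h attachment at 37C, HFF cells received test compound and HCMV-luciferase (1 PFU/cell); reporter luminescence read 72 h later, data normalized against buffer-only and known inhibitor Salinomycin.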
On the % scale 0 is the no-effect control and ±100 the full control effect.

First: CCc1nc2c(OCCOc3ccccc3)cccn2c1N(C)C(=O)c1ccccc1F
Second: CCOc1cc(NC(=O)c2ccccc2C(=O)O)c(OCC)cc1NC(=O)c1ccccc1F
The activity change, negative = inhibition of the first is lower: -30.7% for the first, -3.32% for the second.

First: COc1ccc2c(c1)C(c1cccs1)=NNC(c1cccnc1)=N2
Second: COc1cccc(-c2n[nH]c3c2C(c2cccc(O)c2)N(C)C3=O)c1 (stereo not drawn)
The activity change, negative = inhibition of the first is lower: -22.6% for the first, 179% for the second.

Compared with Brc1cccc(-c2nnn3c2nc(NC2CCCCC2)c2ccccc23)c1, Cc1cccc(Nc2nc(C)nc(N)c2S(=O)(=O)c2ccccc2)c1 is lower in activity change, negative = inhibition: 34.7% for the first, 0.44% for the second.

Going from O=C(Cc1ccc(Cl)cc1)NCC(c1cccs1)S(=O)(=O)c1ccc(Cl)cc1 (stereo not drawn) to Cc1c(Cl)cccc1NC(=O)CSc1ccc(-c2cccnc2)nn1, the activity change, negative = inhibition falls from -8.05% to -12.1%.

Compared with O=C(CNC(=O)c1ccco1)OCC(=O)c1ccccc1, O=C(CNC(=O)c1ccco1)NNC(=O)c1ccc(Br)cc1 is lower in activity change, negative = inhibition: 49.6% for the first, -4.75% for the second.

First: CC(OC(=O)CN1C(=O)C2CCCCC2C1=O)C(=O)Nc1ncc(Cl)cc1Cl (stereo not drawn)
Second: CCCNC(=O)C1CCC(Cn2c(=O)c3sccc3n(Cc3ccccc3F)c2=O)CC1 (stereo not drawn)
The activity change, negative = inhibition of the first is higher: 22.5% for the first, 1.25% for the second.

Compared with Cc1nc2ccn(Cc3cccnc3)c(=O)c2cc1C(=O)N1CCN(c2ccccc2F)CC1, C=CCNC(=O)COc1coc(CN2CCN(Cc3ccccc3)CC2)cc1=O is lower in activity change, negative = inhibition: 10.9% for the first, -9% for the second.

Going from CCCCN(C)C(=O)c1ccc2c(c1)N(CC)C(=O)c1ccccc1S2(=O)=O to O=C(O)/C(=C/c1cccnc1)NC(=O)c1ccccc1, the activity change, negative = inhibition rises from -8.24% to 6.75%.

First: N=c1ccccn1Cc1ccccc1
Second: O=C(N/N=C/c1cccc2cccnc12)[C@H]1C[C@@H]1c1ccccc1
The activity change, negative = inhibition of the first is lower: -18.5% for the first, 20.4% for the second.

Compared with CC1=NNC(=O)C1CC(=O)N/N=C/c1ccncc1 (stereo not drawn), CCOC(=O)CNC(=O)CSc1ccc2nnc(-c3cccnc3)n2n1 is higher in activity change, negative = inhibition: 42.5% for the first, 49.6% for the second.

O=C(N/N=C/c1ccc(O)c(O)c1)C1c2ccccc2Oc2ccccc21 gave an activity change, negative = inhibition of 23.9%.

For COC1C(O)C(C)OC(OC2CCC3(C=O)C(CCC4C3CCC3(C)C(C5=CC(=O)OC5)CCC43O)C2)C1O (stereo not drawn), the activity change, negative = inhibition was -106% (active).
With O=C(NNC(=O)c1ccco1)Nc1ccccc1 the activity change, negative = inhibition was -62% (active).
For CCN1CCN(c2cc3nc(C)n(Cc4ccccc4)c(=O)c3cc2NC(=O)c2ccccc2F)CC1, the activity change, negative = inhibition was -85.2% (active).
For C=CCNC(=S)/N=c1/ccccn1Cc1ccccc1, the activity change, negative = inhibition was -98.8% (active).
With O=C(CSc1cccc2cccnc12)N/N=C/c1cccnc1 the activity change, negative = inhibition was -101% (active).
For CCOC(=O)N/N=C/c1cccnc1, the activity change, negative = inhibition was -60.5% (active).
In the case of O=C(N/N=C/c1cccnc1)c1cc2ccccc2cc1O, the activity change, negative = inhibition was -98% (active).
